Measurements from the supplement of paper PMC10849652.
About 7,900 targets were measured; listed, in parts, are those with a hit and a random draw of the rest. About 0.6% of all pairs of compound and target were hits.

Columns and labels:
Test in all cases: log2 fold change, soluble protein after heating vs DMSO (PISA); higher = thermal stabilisation; K562 cells, 10 uM, 30 min; active = over 0.2 and 3.5 SD of the protein, either way, in both replicates (recomputed)
[1] = compound: CC[C@@H]1C(=O)N(C)c2cnc(Nc3ccc(C(=O)NC4CCN(C)CC4)cc3OC)nc2N1C1CCCC1
Method in brief: (§1)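 K562 cells (2×10^6 cells/mL) were treated with 10 μM compound for 30 min, and aliquots were heated for 3 min over 48°C-58°C. Pooled aliquots were extracted in PBS with 0.5% NP-40 at 4°C, and the supernatant after 21,000xg for 90 min was measured by TMTpro 16plex LC-MS/MS with channel sums equalised. Reported thermal stability, relative to control samples and from duplicates, is a log2 fold change.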

[2] = compound: CC[C@@H]1C(=O)N(C)c2cnc(Nc3ccc(C(=O)N[C@H]4CC[C@H](N5CCN(CC6CC6)CC5)CC4)cc3OC)nc2N1C(C)C [volasertib]
Method in brief: as §1

[3] = compound: CC[C@H](C)N1C=C(C2=C(C=C(C=C21)C3=CN=C(C=C3)N4CCNCC4)C(=O)NCC5=C(C=C(NC5=O)C)C)C
Method in brief: as §1

[4] = compound: CC[C@H](C)[C@@H](C(=O)N[C@@H]([C@@H](C)O)C(=O)N[C@@H](CC(C)C)C(=O)[C@]1(CO1)C)NC(=O)[C@H]([C@@H](C)CC)N(C)C(=O)C [epoxomicin]
Method in brief: as §1

[5] = compound: CCn1c(C(=O)N(C2CC2)C2CC2)cc2c3c(ncn3C)c(Nc3cc(C)n(C)n3)nc21
Method in brief: as §1

[6] = compound: CCn1cc(-c2ccnc3[nH]c(-c4cccc(CN(C)C)c4)cc23)c(-c2ccc(NC(=O)N(C)C)cc2)n1
Method in brief: as §1

[7] = compound: CN(C)CC(=O)Nc1ccc2[nH]c(=O)c3ccccc3c2c1
Method in brief: as §1

[8] = compound: CN(CCOC1=CC=C(C=C1)C[C@H]2C(=O)NC(=O)S2)C3=CC=CC=N3 (racemic) [rosiglitazone]
Method in brief: as §1

[9] = compound: CN1C2=C(C3=C1C(=O)N(N=C3)CC4=CC(=CC=C4)N)SC(=C2)S(=O)C
Method in brief: as §1

[10] = compound: CN1CCC(CNc2ccc3ncc(-c4cccc(OC(F)(F)F)c4)n3n2)CC1
Method in brief: as §1

[11] = compound: CN1CCN(CCOc2cc(OC3CCOCC3)c3c(Nc4c(Cl)ccc5c4OCO5)ncnc3c2)CC1 [saracatinib]
Method in brief: as §1

[12] = compound: CN1CCN(c2nc(C3=C(c4c[nH]c5ccccc45)C(=O)NC3=O)c3ccccc3n2)CC1 [sotrastaurin]
Method in brief: as §1

[13] = compound: CN1CC[C@H](c2c(O)cc(O)c3c(=O)cc(-c4ccccc4Cl)oc23)[C@H](O)C1 [alvocidib]
Method in brief: as §1

[14] = compound: CN1CCc2c(c3ccccc3n2Cc2ccc(C(=O)NO)cc2)C1 [Tubastatin A]
Method in brief: as §1

[15] = compound: CNC(=O)C1=CC=CC=C1NC2=NC(=NC=C2Cl)NC3=C(C=C(C=C3)N4CCOCC4)OC
Method in brief: as §1

[16] = compound: CNC(=O)c1ccc(Nc2ncc(C(F)(F)F)c(NCc3nccnc3N(C)S(C)(=O)=O)n2)cc1 [defactinib]
Method in brief: as §1

[17] = compound: CNCc1ccc(-c2[nH]c3cc(F)cc4c3c2CCNC4=O)cc1 [rucaparib]
Method in brief: as §1

[18] = compound: CNc1nc(-c2ccc3c(N)n[nH]c3c2)cc(N2C[C@@H](C(=O)NC3CCCCC3)CC[C@H]2C)n1
Method in brief: as §1

[19] = compound: COC(=O)N[C@@H](C)CNc1nccc(-c2cn(C(C)C)nc2-c2cc(Cl)cc(NS(C)(=O)=O)c2F)n1 [encorafenib]
Method in brief: as §1

[20] = compound: COC(=O)[C@H](CCSC)NC(=O)C1=C(C=C(C=C1)NC[C@H](CS)N)C2=CC=CC=C2
Method in brief: as §1

Measured: log2 fold change

SMARCAD1 isoform 2 (UniProt Q9H4L7)
Chain of UniProt Q9H4L7 (Q9H4L7 whole entry, looked up): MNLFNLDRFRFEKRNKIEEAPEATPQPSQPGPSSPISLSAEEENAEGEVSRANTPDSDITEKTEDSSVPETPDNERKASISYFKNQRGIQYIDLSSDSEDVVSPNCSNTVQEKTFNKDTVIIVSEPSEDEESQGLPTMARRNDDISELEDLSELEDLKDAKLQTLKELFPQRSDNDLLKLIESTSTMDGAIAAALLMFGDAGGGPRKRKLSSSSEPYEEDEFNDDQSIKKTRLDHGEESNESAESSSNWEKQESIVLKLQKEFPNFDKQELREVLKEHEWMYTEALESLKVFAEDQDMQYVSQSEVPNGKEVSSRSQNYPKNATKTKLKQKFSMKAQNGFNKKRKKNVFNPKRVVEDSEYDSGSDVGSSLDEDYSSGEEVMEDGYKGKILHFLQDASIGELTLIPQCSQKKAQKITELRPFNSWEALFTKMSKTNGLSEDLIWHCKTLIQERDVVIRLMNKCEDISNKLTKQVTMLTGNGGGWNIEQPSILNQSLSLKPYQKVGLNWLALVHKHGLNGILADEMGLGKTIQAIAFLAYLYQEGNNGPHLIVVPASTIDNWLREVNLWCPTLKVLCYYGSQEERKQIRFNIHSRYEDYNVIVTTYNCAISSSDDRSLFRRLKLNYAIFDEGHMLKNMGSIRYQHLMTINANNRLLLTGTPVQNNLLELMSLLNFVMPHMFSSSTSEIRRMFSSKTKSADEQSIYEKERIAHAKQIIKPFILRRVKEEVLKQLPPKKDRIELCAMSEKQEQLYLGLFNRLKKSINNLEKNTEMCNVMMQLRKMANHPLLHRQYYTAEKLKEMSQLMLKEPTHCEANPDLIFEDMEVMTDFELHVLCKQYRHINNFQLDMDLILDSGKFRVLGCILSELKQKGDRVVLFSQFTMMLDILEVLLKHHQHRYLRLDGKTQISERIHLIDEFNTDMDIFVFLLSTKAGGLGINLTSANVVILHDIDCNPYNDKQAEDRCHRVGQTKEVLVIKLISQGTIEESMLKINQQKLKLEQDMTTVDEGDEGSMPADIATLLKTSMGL
active: [2] -0.378
inactive: [1] -0.085 | [3] 0.057 | [4] 0.046 | [5] -0.055 | [6] -0.1 | [7] 0.04 | [8] 0.071 | [9] -0.037 | [10] -0.1 | [11] -0.086 | [12] -0.043 | [13] -0.243 | [14] 0.053 | [15] 0.016 | [16] -0.099 | [17] -0.056 | [18] 0.035 | [19] 0.029 | [20] -0.023

SNX2 (UniProt O60749)
Chain of UniProt O60749 (O60749 whole entry, looked up): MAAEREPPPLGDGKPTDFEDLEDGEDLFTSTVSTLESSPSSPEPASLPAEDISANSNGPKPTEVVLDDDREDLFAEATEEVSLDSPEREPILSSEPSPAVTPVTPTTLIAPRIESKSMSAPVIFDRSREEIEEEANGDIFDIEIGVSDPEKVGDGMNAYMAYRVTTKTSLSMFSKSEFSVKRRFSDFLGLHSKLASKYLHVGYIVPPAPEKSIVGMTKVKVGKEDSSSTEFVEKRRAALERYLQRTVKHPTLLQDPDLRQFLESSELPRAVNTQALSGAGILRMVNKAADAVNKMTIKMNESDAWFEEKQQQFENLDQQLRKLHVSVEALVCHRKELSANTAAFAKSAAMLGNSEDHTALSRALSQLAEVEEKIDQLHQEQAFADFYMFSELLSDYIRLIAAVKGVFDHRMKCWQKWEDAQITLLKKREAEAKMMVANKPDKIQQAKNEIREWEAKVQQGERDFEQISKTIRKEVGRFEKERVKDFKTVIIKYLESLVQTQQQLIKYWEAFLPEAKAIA
inactive: [1] -0.129 | [2] -0.053 | [3] 0.093 | [4] 0.026 | [5] -0.102 | [6] -0.08 | [7] 0.005 | [8] 0.054 | [9] -0.003 | [11] 0.006 | [12] 0.002 | [13] -0.089 | [14] 0.004 | [15] -0.114 | [16] -0.068 | [17] -0.004 | [18] 0.024 | [19] 0 | [20] -0.029
active: [10] -0.332

SMG1 (UniProt Q96Q15)
inactive: [1] -0.137 | [3] 0.158 | [4] 0.024 | [5] 0.002 | [6] 0.05 | [7] 0.046 | [8] -0.003 | [9] 0.129 | [10] -0.02 | [11] -0.039 | [12] 0.041 | [13] -0.085 | [14] 0.014 | [15] 0.042 | [16] 0 | [17] 0.025 | [18] -0.12 | [19] 0.023 | [20] 0.017
active: [2] -0.391

SNX12 isoform 1 (UniProt Q9UMY4)
inactive: [1] -0.124 | [3] 0.069 | [4] 0.028 | [5] -0.068 | [6] 0.043 | [7] -0.012 | [8] 0.058 | [9] 0.045 | [11] 0.035 | [12] 0.07 | [13] 0 | [14] 0.013 | [15] 0.059 | [16] -0.025 | [17] -0.025 | [18] -0.028 | [19] 0.15 | [20] -0.037
active: [2] -0.252 | [10] -0.275

STEAP3 isoform 2 (UniProt Q658P3)
inactive: [1] 0.036 | [2] -0.013 | [3] -0.023 | [4] 0.01 | [5] 0.028 | [6] -0.084 | [7] 0.002 | [8] 0.021 | [9] 0.041 | [10] -0.096 | [11] -0.02 | [12] -0.027 | [13] -0.059 | [14] -0.027 | [15] -0.025 | [16] -0.067 | [17] 0.055 | [18] -0.024 | [19] 0.012 | [20] 0.006

TIMM44 (UniProt O43615)
Chain of UniProt O43615 (O43615 whole entry, looked up): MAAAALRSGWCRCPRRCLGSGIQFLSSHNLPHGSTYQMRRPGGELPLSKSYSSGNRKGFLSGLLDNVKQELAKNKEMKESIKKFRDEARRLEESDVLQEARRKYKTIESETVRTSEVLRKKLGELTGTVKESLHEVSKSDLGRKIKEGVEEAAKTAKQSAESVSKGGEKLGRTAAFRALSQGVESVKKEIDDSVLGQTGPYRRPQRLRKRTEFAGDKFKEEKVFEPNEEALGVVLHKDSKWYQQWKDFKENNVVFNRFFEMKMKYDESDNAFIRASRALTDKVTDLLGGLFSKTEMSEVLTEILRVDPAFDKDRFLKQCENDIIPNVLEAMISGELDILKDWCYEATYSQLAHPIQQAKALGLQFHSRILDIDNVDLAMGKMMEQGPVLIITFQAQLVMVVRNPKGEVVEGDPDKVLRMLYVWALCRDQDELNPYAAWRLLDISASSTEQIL
inactive: [3] -0.004 | [4] 0.057 | [5] -0.006 | [6] -0.091 | [7] 0.012 | [8] 0.036 | [9] -0.056 | [11] -0.055 | [12] -0.132 | [13] -0.044 | [14] -0.055 | [15] -0.012 | [16] -0.035 | [17] -0.12 | [18] -0.057 | [19] 0.054 | [20] 0.007
active: [1] -0.412 | [2] -0.57 | [10] -0.886

STAT5A (UniProt P42229)
active: [2] -0.633
inactive: [1] -0.225 | [3] 0.121 | [4] 0.072 | [5] -0.072 | [6] 0.041 | [7] 0.074 | [8] 0.056 | [9] -0.005 | [10] -0.109 | [11] -0.093 | [12] -0.14 | [13] -0.151 | [14] 0.088 | [15] -0.001 | [16] -0.273 | [17] 0.006 | [18] 0.054 | [19] 0.088 | [20] -0.059

STOM (UniProt P27105)
Chain of UniProt P27105 (P27105 whole entry, looked up): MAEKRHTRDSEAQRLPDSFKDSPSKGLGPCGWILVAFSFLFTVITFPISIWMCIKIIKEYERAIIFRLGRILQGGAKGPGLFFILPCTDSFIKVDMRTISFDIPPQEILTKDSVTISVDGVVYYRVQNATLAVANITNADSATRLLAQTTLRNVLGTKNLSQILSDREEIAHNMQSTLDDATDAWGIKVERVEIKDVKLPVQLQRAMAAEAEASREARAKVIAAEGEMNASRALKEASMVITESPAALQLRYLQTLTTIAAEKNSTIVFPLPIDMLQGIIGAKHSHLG
inactive: [1] 0.087 | [2] 0.096 | [3] -0.08 | [4] -0.006 | [5] 0.009 | [6] -0.164 | [7] -0.057 | [8] -0.065 | [9] 0.085 | [11] -0.015 | [12] 0.039 | [13] 0.169 | [14] 0.016 | [15] -0.019 | [16] 0.068 | [17] 0.006 | [18] -0.03 | [19] 0.016 | [20] 0.002
active: [10] 0.317

TMBIM1 (UniProt Q969X1)
Chain of UniProt Q969X1 (Q969X1 whole entry, looked up): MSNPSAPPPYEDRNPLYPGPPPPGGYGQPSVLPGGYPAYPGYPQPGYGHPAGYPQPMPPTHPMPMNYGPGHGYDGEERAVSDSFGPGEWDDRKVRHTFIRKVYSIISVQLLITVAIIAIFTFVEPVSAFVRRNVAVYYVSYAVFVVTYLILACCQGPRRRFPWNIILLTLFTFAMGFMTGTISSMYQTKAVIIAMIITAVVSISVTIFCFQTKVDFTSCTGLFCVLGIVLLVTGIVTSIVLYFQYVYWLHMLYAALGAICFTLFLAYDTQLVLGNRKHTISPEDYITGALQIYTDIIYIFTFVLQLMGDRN
inactive: [1] 0.086 | [2] 0.002 | [3] -0.014 | [4] -0.033 | [5] 0.034 | [6] 0.044 | [7] 0.029 | [8] -0.013 | [9] -0.035 | [10] -0.03 | [11] -0.147 | [12] 0.012 | [13] 0.207 | [14] 0.002 | [15] -0.042 | [16] 0.043 | [17] -0.009 | [18] -0.097 | [19] -0.223 | [20] 0.051

STK11IP (UniProt Q8N1F8)
Chain of UniProt Q8N1F8 (Q8N1F8 whole entry, looked up): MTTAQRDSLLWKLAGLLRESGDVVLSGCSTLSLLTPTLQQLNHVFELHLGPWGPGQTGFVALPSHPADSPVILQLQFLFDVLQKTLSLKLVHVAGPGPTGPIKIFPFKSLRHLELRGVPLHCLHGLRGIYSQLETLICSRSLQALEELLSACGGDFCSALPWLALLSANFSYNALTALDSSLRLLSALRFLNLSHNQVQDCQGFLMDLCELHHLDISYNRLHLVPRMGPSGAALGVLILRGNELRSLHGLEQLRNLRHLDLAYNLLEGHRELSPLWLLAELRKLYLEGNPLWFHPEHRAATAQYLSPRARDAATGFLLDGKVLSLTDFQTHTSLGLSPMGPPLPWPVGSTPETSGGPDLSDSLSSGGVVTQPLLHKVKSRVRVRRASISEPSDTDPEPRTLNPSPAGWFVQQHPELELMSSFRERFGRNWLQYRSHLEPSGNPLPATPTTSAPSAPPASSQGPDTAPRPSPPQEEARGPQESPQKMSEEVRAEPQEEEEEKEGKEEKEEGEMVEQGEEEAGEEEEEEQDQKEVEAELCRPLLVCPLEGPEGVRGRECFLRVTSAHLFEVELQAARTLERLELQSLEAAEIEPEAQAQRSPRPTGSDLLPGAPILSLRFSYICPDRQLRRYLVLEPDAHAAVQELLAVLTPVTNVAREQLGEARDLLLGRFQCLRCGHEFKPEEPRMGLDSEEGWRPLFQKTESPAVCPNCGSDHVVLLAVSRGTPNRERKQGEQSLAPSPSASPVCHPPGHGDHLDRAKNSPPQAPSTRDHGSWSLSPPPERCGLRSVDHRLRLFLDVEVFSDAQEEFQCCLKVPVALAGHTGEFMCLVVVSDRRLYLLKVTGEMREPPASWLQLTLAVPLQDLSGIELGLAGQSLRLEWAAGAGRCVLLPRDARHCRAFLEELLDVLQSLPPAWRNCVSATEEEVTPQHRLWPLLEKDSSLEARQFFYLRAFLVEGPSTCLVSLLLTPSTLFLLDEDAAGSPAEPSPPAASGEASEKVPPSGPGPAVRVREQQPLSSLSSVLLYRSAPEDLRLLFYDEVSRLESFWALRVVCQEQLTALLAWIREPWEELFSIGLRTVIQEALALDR
active: [2] -0.517
inactive: [1] -0.224 | [3] 0.103 | [4] 0.069 | [5] -0.051 | [6] -0.006 | [7] 0.025 | [8] 0.011 | [9] 0.026 | [10] -0.233 | [11] 0.001 | [12] -0.138 | [13] -0.184 | [14] 0.084 | [15] 0.097 | [16] -0.074 | [17] 0.1 | [18] -0.039 | [19] 0.265 | [20] 0.007

TFAM (UniProt Q00059)
Chain of UniProt Q00059 (Q00059 whole entry, looked up): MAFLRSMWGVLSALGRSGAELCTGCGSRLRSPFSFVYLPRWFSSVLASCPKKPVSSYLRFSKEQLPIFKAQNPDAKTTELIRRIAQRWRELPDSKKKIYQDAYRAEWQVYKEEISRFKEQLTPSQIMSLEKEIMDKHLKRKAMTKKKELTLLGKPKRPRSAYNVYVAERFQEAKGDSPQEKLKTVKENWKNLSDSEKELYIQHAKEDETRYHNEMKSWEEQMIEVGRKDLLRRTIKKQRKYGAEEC
inactive: [1] 0.058 | [2] 0.059 | [3] 0.007 | [4] -0.053 | [5] 0.035 | [6] 0.062 | [7] -0.074 | [8] -0.017 | [9] 0.098 | [10] 0.049 | [11] -0.017 | [12] 0.052 | [13] 0.116 | [14] 0.052 | [15] -0.008 | [16] 0.107 | [17] 0.042 | [18] -0.01 | [19] 0.039 | [20] 0.047

STX7 (UniProt O15400)
inactive: [1] -0.021 | [2] 0.057 | [3] -0.03 | [4] -0.008 | [5] 0.032 | [6] 0.094 | [7] -0.006 | [8] -0.004 | [9] 0.005 | [10] -0.116 | [11] 0.063 | [12] 0.026 | [13] -0.001 | [14] -0.036 | [15] 0.013 | [16] -0.033 | [17] 0.028 | [18] -0.014 | [19] -0.039 | [20] -0.02

TBC1D5 isoform 2 (UniProt Q92609)
active: [1] -0.397 | [2] -0.854 | [10] -0.375
inactive: [3] 0.113 | [4] 0.069 | [5] -0.076 | [6] -0.016 | [7] 0.039 | [8] 0.022 | [9] 0.021 | [11] -0.033 | [12] -0.169 | [13] -0.077 | [14] -0.036 | [15] -0.013 | [16] -0.088 | [17] 0.015 | [18] -0.159 | [19] 0.119 | [20] -0.055

TBC1D24 (UniProt Q9ULP9)
Chain of UniProt Q9ULP9 (Q9ULP9 whole entry, looked up): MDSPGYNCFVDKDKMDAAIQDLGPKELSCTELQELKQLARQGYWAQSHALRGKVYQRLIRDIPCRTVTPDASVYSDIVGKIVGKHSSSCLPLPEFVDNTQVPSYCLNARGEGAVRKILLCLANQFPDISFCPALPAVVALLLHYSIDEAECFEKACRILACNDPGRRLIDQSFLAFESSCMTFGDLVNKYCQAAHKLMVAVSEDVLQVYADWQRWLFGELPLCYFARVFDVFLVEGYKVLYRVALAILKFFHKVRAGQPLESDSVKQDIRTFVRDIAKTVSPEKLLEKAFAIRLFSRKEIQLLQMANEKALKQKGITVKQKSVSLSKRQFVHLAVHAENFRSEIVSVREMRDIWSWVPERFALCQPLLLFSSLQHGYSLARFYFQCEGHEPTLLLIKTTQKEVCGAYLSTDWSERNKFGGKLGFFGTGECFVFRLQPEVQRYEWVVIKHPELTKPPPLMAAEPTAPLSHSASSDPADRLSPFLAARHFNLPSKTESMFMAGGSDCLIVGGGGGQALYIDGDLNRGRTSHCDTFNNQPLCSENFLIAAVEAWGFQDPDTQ
inactive: [1] 0.025 | [2] -0.028 | [3] 0.05 | [4] -0.011 | [5] -0.006 | [6] -0.175 | [7] 0.018 | [8] 0.075 | [9] -0.067 | [10] -0.236 | [11] -0.025 | [12] -0.016 | [14] -0.044 | [15] -0.075 | [16] -0.106 | [17] -0.148 | [18] 0.077 | [19] -0.011 | [20] -0.005
active: [13] -0.379

SLC25A4 (UniProt P12235)
Chain of UniProt P12235 (P12235 whole entry, looked up): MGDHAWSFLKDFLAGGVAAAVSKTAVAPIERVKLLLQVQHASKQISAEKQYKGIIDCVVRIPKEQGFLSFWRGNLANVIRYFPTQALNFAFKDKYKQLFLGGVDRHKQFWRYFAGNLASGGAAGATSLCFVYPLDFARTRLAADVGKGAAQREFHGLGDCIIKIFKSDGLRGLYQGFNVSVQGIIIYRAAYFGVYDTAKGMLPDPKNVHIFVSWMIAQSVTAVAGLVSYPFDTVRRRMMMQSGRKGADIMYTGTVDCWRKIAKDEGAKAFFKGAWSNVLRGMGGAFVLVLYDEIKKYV
inactive: [1] -0.012 | [2] 0.06 | [3] -0.024 | [4] 0.009 | [5] 0.034 | [6] 0.037 | [7] -0.053 | [8] -0.001 | [9] -0.038 | [10] -0.001 | [11] -0.022 | [12] 0.029 | [13] 0.068 | [14] -0.138 | [15] 0.044 | [16] 0.012 | [17] -0.061 | [18] -0.026 | [19] -0.001 | [20] 0.019

SRI (UniProt P30626)
Chain of UniProt P30626 (P30626 whole entry, looked up): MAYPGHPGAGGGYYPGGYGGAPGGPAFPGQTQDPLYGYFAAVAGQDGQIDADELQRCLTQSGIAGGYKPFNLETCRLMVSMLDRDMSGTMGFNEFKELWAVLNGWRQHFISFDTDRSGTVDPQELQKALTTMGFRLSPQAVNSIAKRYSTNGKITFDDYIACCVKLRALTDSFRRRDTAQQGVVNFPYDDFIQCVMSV
inactive: [1] 0.008 | [2] -0.111 | [3] -0.013 | [5] 0.09 | [6] -0.058 | [7] 0.009 | [8] 0.003 | [9] -0.071 | [10] 0.126 | [11] -0.034 | [12] -0.017 | [13] -0.062 | [14] 0.039 | [15] 0.034 | [16] -0.108 | [17] -0.012 | [18] -0.021 | [19] -0.03 | [20] -0.022
active: [4] 0.393
